ALOX15 inhib: qHTS Assay for Inhibitors of 15-hLO (15-human lipoxygenase); hit rate 1.4% among 74,000; Potency, µM (titrated, usually from 57.1 µM), usual class: inhibitors; purified 15hLO-1, xylenol orange hydroperoxide absorbance; also: nearly all actives have a fitted effect of over 55% in size
Target sequence (P16050 whole entry, looked up): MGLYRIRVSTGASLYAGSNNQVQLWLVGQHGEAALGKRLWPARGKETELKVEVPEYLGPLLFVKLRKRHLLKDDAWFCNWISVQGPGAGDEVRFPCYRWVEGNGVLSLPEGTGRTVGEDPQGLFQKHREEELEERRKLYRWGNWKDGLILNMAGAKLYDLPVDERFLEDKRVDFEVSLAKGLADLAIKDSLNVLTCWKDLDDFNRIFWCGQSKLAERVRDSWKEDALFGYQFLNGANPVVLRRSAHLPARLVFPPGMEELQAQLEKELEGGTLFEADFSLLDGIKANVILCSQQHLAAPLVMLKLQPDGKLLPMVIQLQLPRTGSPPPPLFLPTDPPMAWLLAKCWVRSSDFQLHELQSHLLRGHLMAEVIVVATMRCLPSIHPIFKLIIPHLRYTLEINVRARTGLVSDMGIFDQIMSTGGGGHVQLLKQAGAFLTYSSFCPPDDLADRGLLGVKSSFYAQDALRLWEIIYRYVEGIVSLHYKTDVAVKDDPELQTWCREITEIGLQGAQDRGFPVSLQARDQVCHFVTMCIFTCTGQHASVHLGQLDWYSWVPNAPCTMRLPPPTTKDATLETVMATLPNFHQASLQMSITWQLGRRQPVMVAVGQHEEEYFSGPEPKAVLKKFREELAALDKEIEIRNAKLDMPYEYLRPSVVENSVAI
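Readout: Fe(III)-xylenol orange absorbance, 573-to-405 nm ratio as reaction progress. Enzyme 40 nM purified human 15hLO-1, substrate 50 uM arachidonic acid, 6 min RT after 15 min compound preincubation; Hepes pH 7.5 buffer with Triton X-100.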
ERK AVP inh: qHTS Assay for Inhibitors of the ERK Signaling Pathway using a Homogeneous Screening Assay | HEK293-V1b, vasopressin-stimulated pERK AlphaScreen | Potency, µM (series often up to 57.5 µM), actives largely listed as inhibitors | hit rate 0.99% among 72,000; also: nearly all actives have a fitted effect of over 55% in size
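Overnight-seeded V1b-HEK293 cells in 1% FBS got compound, then vasopressin (25 nM final, 5 min, 37C), then lysis buffer. AlphaScreen detection of phospho-ERK; activity normalized to basal and full-stimulation controls.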
CRE-bla Fsk: Cell signaling CRE-BLA (Fsk stim); CHO CRE-bla reporter (cAMP response element driving beta-lactamase), forskolin EC10, beta-lactamase ratio; Potency, µM (titrated, usually from 38.2 µM), most hits filed as activators; hit rate 2.5% among 71,000; active = well fitted activation curve with a large enough effect in the signal ratio, with a control signal flat, not every such curve was filed as active; inconclusive = small, poorly fitted or top-dose-only effect, or effect the other way, or a change in a side signal; the % refers to the signal ratio
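Forskolin analogue NKH 477 at EC10 stimulated CRE-driven beta-lactamase in CHO cells alongside compound dilution series. Beta-lactamase was measured with CCF4, excitation 405 nm, emission ratio 460/530 nm.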
15-hLO-2 inh: qHTS Assay for Inhibitors of 15-hLO-2 (15-human lipoxygenase 2); hit rate 0.56% among 110,000; Potency, µM (doses to about 57.1 µM), hits mostly inhibitors; purified 15hLO-2, xylenol orange hydroperoxide absorbance; also: nearly all actives have a fitted effect of over 60% in size
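Purified human 15hLO-2 (50 nM final) preincubated with compounds 15 min at room temperature in 25 mM Hepes pH 7.5, 0.01% Triton X-100, then 45 uM arachidonic acid added for 90 min; hydroperoxide detected via ferrous/xylenol orange, 573/405 nm absorbance ratio.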
Of the large screens only hits and unclear results are named; the others gave an inactive call; ! = not active in a repeat. Most compounds without a hit are left out; they make up all but 3.2% or so of the library. Unless noted, calls follow the shape of the dose curve; as a rule, active = well fitted inhibition curve with a large enough effect; inconclusive = small, poorly fitted or top-dose-only effect; inactive = no such curve, though single readings can be large or run the other way.

CCOc1ccc(-c2nc(=S)[nH][nH]2)cc1	ALOX15 inhib 25µM, 15-hLO-2 inh inconclusive
CCC(=O)NCCNc1nc2cc(C)c(C)cc2cc1C#N	none (no result: ALOX15 inhib, ERK AVP inh, CRE-bla Fsk)
CC(N=Cc1cccc(O)c1O)c1ccccc1 (configuration not stated)	ALOX15 inhib 13µM, 15-hLO-2 inh inconclusive
COc1cc(C(=O)Nc2cc(-c3ccccc3)[nH]n2)cc(OC)c1OC	ERK AVP inh inconclusive, CRE-bla Fsk 0.79µM
CCOC(=O)c1sc(NC(=O)CSc2nncs2)c(C(=O)OCC)c1C	CRE-bla Fsk 3.2µM
COc1ccc(-c2ccc(=O)n(Cc3cc(=O)n4ccccc4n3)n2)cc1	CRE-bla Fsk 10µM
COc1ccccc1-c1nnc2sc(-c3cc4ccccc4o3)nn12	CRE-bla Fsk 4µM
CCc1nc(Nc2ccc(N3CCN(C(C)=O)CC3)cc2)c2oc3ccccc3c2n1	ERK AVP inh 31.6µM, CRE-bla Fsk 1.26µM
Cn1c(=O)c(-c2ccc(F)cc2)nc2cnc(OCc3ccccc3)nc21	CRE-bla Fsk 13µM
CCN1CCN(C(=O)NC(C(=O)NC2C(=O)N3C2SC(C)(C)C3C(=O)O)c2ccccc2)C(=O)C1=O (configuration not stated)	none (no result: CRE-bla Fsk)
O=C(Nc1nc(-c2ccc(Cl)s2)cs1)c1cccs1	ALOX15 inhib 25µM, ERK AVP inh 10µM
CC[C@H](C)[C@@H]1O[C@]2(CC[C@@H]1C)C[C@H]1C[C@H](CC=C(C)[C@@H](O[C@H]3C[C@H](OC)[C@H](O[C@H]4C[C@H](OC)[C@H](O)[C@H](C)O4)[C@H](C)O3)[C@@H](C)C=CC=C3CO[C@@H]4[C@@H](O)C(C)=C[C@H](C(=O)O1)[C@@]34O)O2	CRE-bla Fsk inconclusive
c1ccc(-c2nc(NC3CC3)nc(-n3ccnc3)n2)cc1	CRE-bla Fsk 0.5µM
CCC(CC)COC(=O)C(C#N)c1nc2ccccc2nc1N1CCOCC1 (configuration not stated)	CRE-bla Fsk 2µM
CCn1c(Cc2ccccc2)nnc1SCC(=O)Nc1nc2ccccc2s1	ALOX15 inhib 25µM
CC(=O)c1cccc(NC(=O)Nc2ccc3c(c2)N(C)C(=O)CS3)c1	ALOX15 inhib inconclusive, ERK AVP inh 10µM
N#Cc1c(-c2ccccc2)cc(C2CC2)nc1N	CRE-bla Fsk 2µM
COc1cccc(C(=O)NC(=S)Nc2ccc(N3CCCC3)cc2)c1	15-hLO-2 inh 13µM (no result: ALOX15 inhib, ERK AVP inh, CRE-bla Fsk)
CC(=O)OCC(=O)[C@@]1(O)CCC2C3CCC4=CC(=O)C=CC4(C)C3C(O)C[C@]21C (some centres not stated)	none (no result: CRE-bla Fsk)
CC(=O)c1ccc(Nc2nc(C)nc3c2oc2ccccc23)cc1	CRE-bla Fsk 2µM
C/C(CCN1CCCc2nc(C)c(C)cc21)=N\O[C@@H](C)c1cc(-c2c(C)cc(C)cc2C)no1	none (no result: CRE-bla Fsk, 15-hLO-2 inh)
CCSc1ccccc1C(=O)Nc1cc(C)on1	ALOX15 inhib 12.6µM
COCc1cc(C)nc(SCC(=O)Nc2cccc3cccnc23)c1C#N	CRE-bla Fsk 10µM (no result: ERK AVP inh, 15-hLO-2 inh)
CCCCc1c2ccccc2nc2[nH]c3ccccc3c12	CRE-bla Fsk 5µM (no result: ALOX15 inhib)
C/C=C/COC(=O)c1[nH]c2c(c1C)C(=O)CC(c1ccco1)C2 (configuration not stated)	CRE-bla Fsk 1.3µM (no result: 15-hLO-2 inh)
COC(=O)CCc1c(C)c(C(=O)c2ccco2)c2ccccn12	ALOX15 inhib 7.9µM
COc1cc(C)c(C(C)C)cc1S(=O)(=O)n1cnc(C)c1	CRE-bla Fsk 13µM
N[C@H](Cc1c[nH]c2ccccc12)C(=O)O	none (no result: ERK AVP inh, CRE-bla Fsk, 15-hLO-2 inh)
CCOc1ccc2nc(NC(=O)Nc3ccccc3)sc2c1	none (no result: ALOX15 inhib, ERK AVP inh, CRE-bla Fsk)
CCOC(=O)c1c(NC(=O)Cc2cccs2)sc(C(=O)N2CCCCC2)c1C	ERK AVP inh inconclusive, CRE-bla Fsk 2µM
COC(=O)N1CCC2(CC1)CN(c1ccncc1)C2	none
COC(=O)[C@H](C)NC(=O)Nc1ccc(OC)c(OC)c1	CRE-bla Fsk inconclusive
Cc1cccc2sc(NC(=O)CNS(=O)(=O)c3ccc(Br)s3)nc12	ERK AVP inh 20µM, CRE-bla Fsk inconclusive
COc1cccc(-c2ccc3ncnc(N(C)C)c3c2)c1	ERK AVP inh inconclusive
COC(=O)[C@@]1(Cc2ccccc2)[C@H]2c3cc(C(=O)N4CCCC4)n(Cc4ccccn4)c3C[C@H]2CN1C(=O)c1ccccc1	CRE-bla Fsk inconclusive (no result: ALOX15 inhib)
Cc1[nH]n(-c2ccccc2)c(=S)c1C=Nc1cccc([N+](=O)[O-])c1	15-hLO-2 inh 10µM (no result: ALOX15 inhib, ERK AVP inh, CRE-bla Fsk)
c1ccc(Nc2cc(-c3ccoc3)ncn2)cc1	none
CC(=O)c1ccc(NC(=O)C2CCN(S(=O)(=O)c3cccc4cccnc34)CC2)cc1	none (no result: 15-hLO-2 inh)
COCCn1c(=O)c(-c2ccc(OC)cc2)nc2cnc(OC)nc21	CRE-bla Fsk 10µM
CCOc1ccc2nc(NC(=O)COC)sc2c1	none
C=CCn1c(N)c(C(=O)OC(C)(C)C)c2nc3ccccc3nc21	none (no result: ALOX15 inhib, ERK AVP inh, CRE-bla Fsk)
CC(C)OCCCNC(=O)c1c(N)n(/N=C/c2ccccn2)c2nc3ccccc3nc12	CRE-bla Fsk 2.5µM
C/C(Cl)=C/CSc1nc2c(c(=O)[nH]c(=O)n2C)n1C(C)C	CRE-bla Fsk inconclusive
COc1cc(=O)n(C)c2c(OC[C@@H](O)C(C)(C)O)cccc12	CRE-bla Fsk 25µM!
Nc1c(C(=O)Nc2nc3ccccc3s2)sc2nc(-c3cccs3)ccc12	15-hLO-2 inh 13µM (no result: ALOX15 inhib, ERK AVP inh, CRE-bla Fsk)
CN(Cc1cc(C(C)(C)C)cc(Br)c1O)Cc1cc(C(C)(C)C)cc(Br)c1O	none
Cc1cc(NC(=O)CSc2nc3c(c(=O)n(C)c(=O)n3C)n2C(C)C)no1	CRE-bla Fsk inconclusive
Cn1cc(-c2nc3cnc(Oc4ccccc4)nc3n(Cc3cccs3)c2=O)c2ccccc21	CRE-bla Fsk inconclusive
COC(=O)CSC1=C(C#N)C(c2ccc3c(c2)OCO3)C2=C(CCCC2=O)N1 (configuration not stated)	none (no result: ALOX15 inhib, ERK AVP inh, CRE-bla Fsk)
COCCn1c(=O)c(CCc2ccccc2)nc2cnc(OC)nc21	CRE-bla Fsk inconclusive
O=C(O)c1nc(-c2ccccc2)[nH]c1C(=O)O	none
CN(C)CCC(=O)[C@@]1(O)CC[C@H]2[C@H]3CC=C4C[C@@H](O)CC[C@]4(C)[C@H]3CC[C@]21C	none
Cc1cc(C)cc(N(CC(=O)O)S(=O)(=O)c2cccnc2)c1	none (no result: ERK AVP inh, 15-hLO-2 inh)
COc1ccccc1CNc1ncnc2ccc(-c3ccccc3C#N)cc12	ERK AVP inh 25µM, CRE-bla Fsk inconclusive
COc1cc(-c2nnc(-c3cccnc3)o2)cc(OC)c1OC	ERK AVP inh inconclusive, CRE-bla Fsk inconclusive
COc1ccc(-c2nc3cnc(N4CCNCC4)nc3n(-c3ccc(OC)cc3)c2=O)cc1	CRE-bla Fsk inconclusive
Cc1ccc2nc(NCc3ccco3)c(C=NCc3ccco3)c(=O)n2c1	CRE-bla Fsk 10µM
COc1ccc2oc(-c3ccc(O)cc3)cc(=O)c2c1	ERK AVP inh 40µM, CRE-bla Fsk 16µM
